Screens (PubChem BioAssay)
VDR inhibitor = inhibitors of human vitamin D receptor | VDR-SRC2-3 peptide fluorescence polarization, 2 h | Potency, µM, for inactives: max response, negative = inhibition, most hits filed as inhibitors | P11473 | AID 504847 | actives 0.93% (n = 400,000)
Target sequence (P11473 whole entry, looked up): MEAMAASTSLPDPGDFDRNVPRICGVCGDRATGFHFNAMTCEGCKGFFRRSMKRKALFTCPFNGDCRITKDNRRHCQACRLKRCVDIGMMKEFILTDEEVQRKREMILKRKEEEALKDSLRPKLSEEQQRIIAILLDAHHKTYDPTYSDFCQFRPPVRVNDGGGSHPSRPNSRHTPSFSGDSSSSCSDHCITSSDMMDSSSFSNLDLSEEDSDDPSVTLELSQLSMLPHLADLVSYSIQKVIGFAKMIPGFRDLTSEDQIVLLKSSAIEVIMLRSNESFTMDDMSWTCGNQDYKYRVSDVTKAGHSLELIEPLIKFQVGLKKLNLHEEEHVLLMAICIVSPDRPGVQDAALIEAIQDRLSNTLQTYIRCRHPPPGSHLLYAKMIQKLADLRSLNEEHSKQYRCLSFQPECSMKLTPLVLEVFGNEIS
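Reagent solutions, kept cold and dark, are dispensed first; compounds are then pinned in at 23 nl, plates briefly spun, and incubated 2 h at ambient temperature. Inhibition of VDR–SRC2-3 peptide binding is read by fluorescence polarization.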
GLS inhibitor = blocks human kidney-isoform glutaminase activity; GLS enzymatic activity, qHTS titration; Potency, µM (titrated, usually from 45.5 µM), for the others: at the top dose activity change, negative = inhibition, actives largely listed as inhibitors; actives 0.21% (n = 410,000); AID 624170
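Coupled fluorescence readout: glutamate oxidase/HRP/Amplex Red detect glutamate formed by hKGA from L-glutamine (1 mM solution added). Buffer 45 mM KH2PO4 pH 8.2, 0.02% Tween-20; reads at t0 and 30 min RT.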
Sfp inh = Sfp phosphopantetheinyl transferase inhibition; Q9F4F7; Biochemical Sfp PPTase activity, qHTS; Potency, µM, for the others: largest response in the series, negative = inhibition, usual class: inhibitors; actives 3.5% (n = 310,000);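 also: the enzyme is Sfp with the accession as filed and its product quenches rhodamine fluorescence; 0% = enzyme reaction without inhibitor and -100% = no enzyme wells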
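Buffer: 50 mM Hepes-Na pH 7.6, 10 mM MgCl2, 0.01% Nonidet P-40, 0.01% BSA. Enzyme 15 nM, pre-exposed to compound 15 min; substrates then added and fluorescence change tracked over 30 min.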
TrxR1 substrate = rat thioredoxin reductase 1 substrate activity. O89049. purified TrxR1 substrate turnover, NADPH consumption readout. Potency, µM (highest dose often 114 µM), for inactives: at the top dose activity change, negative = substrate turnover. actives 0.01% (n = 390,000). AID 588456; also: nearly all actives have a fitted effect of over 50% in size
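Rat TrxR1, dispensed at 90 nM, was prereduced with 400 uM NADPH (final) for 5 min at ~22 deg C, then incubated with compound 15 min before 400 uM selenite. A first-read NADPH fluorescence drop versus no-compound background flagged substrates.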
rTrxR1 inhibitor = blocks rat thioredoxin reductase 1; O89049; recombinant rTrxR1, NADPH fluorescence consumption, selenite substrate; Potency, µM (doses to about 114 µM), for the others: at the highest dose activity change, negative = inhibition, actives largely listed as inhibitors; actives 1% (n = 390,000); also: nearly all actives have a fitted effect of over 65% in size
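Rat TrxR1 (90 nM in the dispensed reagent) was pre-reduced with 400 uM NADPH for 5 min at room temperature, then incubated with compound for 15 min. After 400 uM selenite was added, NADPH fluorescence (Ex 340/Em 450 nm) was followed for 8 min.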
GCN5L2 inh = inhibitors of human GCN5L2 histone acetyltransferase. Q92830. GCN5L2 HAT assay, ThioGlo1 CoA-SH fluorescence. Potency, µM (highest dose often 58.9 µM), without a hit: top-dose activity change, negative = inhibition, actives largely listed as inhibitors. actives 0.21% (n = 390,000). AID 504327
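ThioGlo1-coupled HAT assay: 20nM GCN5L2, 70uM acetyl-CoA, 75uM H3(1-25) peptide, pH 7.5. Fluorescence read at 340/540nm at start and after 20 min at room temperature.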
Numbers without * were called inactive; ? = inconclusive; · = not tested or not shown; ! = a repeat was not active; [ ] = dose if it differs, or a comment. This is a sample that favours compounds with a hit; in the whole collection about 3.8% have one here. Calls follow the shape of the dose curve; as a rule, active = well fitted curve in the direction sought with a large enough effect; inconclusive = small, poorly fitted or top-dose-only effect, or another doubt; inactive = no such curve, though single readings can be large; an effect the other way counts as inactive or inconclusive. Unless noted, % is scaled to controls: 0 for no effect and ±100 for the full control effect; potency is read from the fitted curve at half-maximal effect.

SMILES	VDR inhibitor	GLS inhibitor	Sfp inh	TrxR1 substrate	rTrxR1 inhibitor	GCN5L2 inh
O=C(c1ccc2c(c1)N(Cc1ccccc1F)C(=O)c1ccccc1S2=O)N1CCN(c2ccccc2)CC1 (configuration not stated)	-20.4%	5.6%	·	7.2%	34.3%	-4.3%
CCOC(=O)C1=C(CSc2nc3c(cc2C#N)CN(C)CC3)OC(N)=C(C#N)C1c1ccccc1 (configuration not stated)	-13.7%	-17.5%	?	7.8%[57.1 µM]	-36.6%	-10.9%
OCCN1CCN(C(=S)c2ccc(Cl)c(Cl)c2)CC1	22.4µM*	-21.5%	3.16µM*	-9.4%	-30.6%	-14.6%
CC(C)CCN1CC(C(=O)N2CCN(c3ccc(F)cc3)CC2)CC1=O (configuration not stated)	4.2%	23.9%	13.7%	-0.9%	-20.7%	-3.8%
COc1ccc(-n2cnnc2SCC(=O)c2ccc(S(=O)(=O)N3CCOCC3)cc2)cc1	-2.1%	29.9%	56.2µM*	9.0%[0.457 µM]	4.2%	-5.6%
Cn1cnc([N+](=O)[O-])c1NC(C)(C)C	-8.1%	3.4%	10.8%	-16.5%	17.0%[57.1 µM]	-17.5%
CCCCCC(=O)NNC(=O)Cc1ccc([N+](=O)[O-])cc1	-14.2%	0.9%	3.7%	7.7%	13.4%[57.1 µM]	-8.5%
O=C(COC(=O)c1cc(S(=O)(=O)N2CCOCC2)c(Cl)cc1Cl)NC1CC1	-1.1%	3.1%	·	-16.3%	-54.9%	0.1%
Cc1cc(C)n2cc(CSc3nc4cc(Cl)ccc4o3)nc2n1	-9.4%	0.3%	?	9.3%	-11.3%	0.6%
O=C(COC(=O)c1cnccn1)c1ccc([N+](=O)[O-])cc1	?	15.2%	20µM*	-5.5%	-6.6%	-5.5%
O=C(NC1CC(=O)N(c2ccccc2)C1)C1CCCC1 (configuration not stated)	4.0%	-11.2%	·	4.5%[57.1 µM]	15.4%[57.1 µM]	14.3%
C=CC(=O)Oc1ccc(N2Cc3ccccc3C2=O)cc1	?	15.8%	·	-2.3%	3.55µM*	·
O=C(Nc1ccc(C(=O)O)cc1)/C(=C\c1ccco1)NC(=O)c1ccccc1	-10.9%	-3.6%	20µM*	-16.0%	26.4%[57.1 µM]	1.6%
O=C(CCSc1nc(-c2ccc3c(c2)OCO3)cc(C(F)(F)F)n1)NCc1ccco1	-0.4%	1.2%	39.8µM*	39.8%	14.8%	-4.3%
CC(C)OC(=O)c1c(NC(=O)C2CC=CCC2C(=O)O)sc2c1CCCCC2 (configuration not stated)	?	8.6%	10.5%	8.7%	7.0%	-17.9%
C/C=C/C=C/C(=O)Nc1cccc(C2=NOC3(C2)C[C@H](C(N)=O)N(C(=O)CC(c2ccccc2)c2ccccc2)C3)c1 (some centres not stated)	·	·	39.8µM*	·	·	1.7%
c1ccc2c(-c3nc(-c4ccncc4)no3)cccc2c1	-6.7%	-1.9%	10µM*	75.1%	82.1%	3.9%
CC(C)C1Oc2ccccc2N(CC(=O)N(Cc2ccccn2)C2CC2)C1=O (configuration not stated)	-0.6%	-3.1%	32.4%	-2.4%	-0.5%	-1.2%
CCN1CCN(c2nc(-c3ccc(F)cc3)cc(=O)[nH]2)CC1	-6.8%	20.2%	7.0%	-0.6%	8.9%	-1.1%
Cc1noc(C)c1-c1cc(N2CCN(C)CC2)ncn1	5.9%	·	7.4%	·	·	-5.9%
CCOC(=O)C1CCCN(C(=O)Cn2sc3nc(C)cc(C)c3c2=O)C1 (configuration not stated)	?	10.2%	1.78µM*	-17.0%	-16.7%	?
Cc1ccc(CNC(=O)C2CCC(=O)N(Cc3cccc(C(F)(F)F)c3)C2)o1 (configuration not stated)	?	-14.6%	·	8.0%	35.5µM*	·
Cc1cccc(-n2c(C)n[nH]c2=S)c1	3.1%	37.1%	-11.3%	9.1%	-2.2%	1.2%
CCN(CC)S(=O)(=O)c1ccc2c(c1)[nH]c(=S)n2CC	-2.2%	9.6%	56.2µM*	6.5%[57.1 µM]	-0.1%[57.1 µM]	-10.0%
CCOC(=O)C(=Cc1ccc(OCc2ccc([N+](=O)[O-])cc2)c(OC)c1)C(=O)OCC	79.4µM*	6.3%	10.2%	-7.5%	?	-14.8%
SMILES	VDR inhibitor	GLS inhibitor	Sfp inh	TrxR1 substrate	rTrxR1 inhibitor	GCN5L2 inh
N#CC1=C2SCN(C3CCCCC3)CN2C(=O)CC1c1c(F)cccc1Cl (configuration not stated)	20µM*	23.3%	·	-13.5%	?	-19.7%
CCn1c(Cl)c(C=O)s/c1=N\S(=O)(=O)c1ccccc1	3.16µM*	44.5%	?	-4.1%	1.41µM*	-11.4%
Cc1ccc(NC(=O)c2nc[nH]c2C(=O)N[C@@H](C)C(=O)OC(C)(C)C)cc1	-11.1%	-3.2%	15.4%	-9.6%	-4.9%	4.9%
C=CCn1c(COc2ccc(F)cc2)nnc1SCC(=O)NC(=O)NCc1ccco1	5.3%	8.0%	-25.7%	7.4%	-15.1%	-9.5%
O=C(C1CC1)N1CCN(c2ccc(O)cc2)CC1	9.6%	10µM*	?	9.1%[57.1 µM]	6.1%[57.1 µM]	-4.9%
COc1ccc(-c2nnc3ccc(SCC(=O)N4CCN(c5ccccc5)CC4)nn23)cc1	-7.1%	0.4%	·	2.0%	2.7%	·
COCCN1C(=O)CC(NNC(=O)c2ccc(S(=O)(=O)N3CCCC3)cc2)C1=O (configuration not stated)	-9.2%	10µM*	27.2%	-2.8%[57.1 µM]	-0.4%[57.1 µM]	7.3%
CC(=O)NCCCC(=O)NNC1CC(=O)N(c2cccc(Cl)c2)C1=O (configuration not stated)	?	7.0%	?	1.9%	14.1µM*	0.3%
CC1(C)C(=O)OC(C(=O)c2ccc(C(C)(C)C)cc2)C(C)(C)C1=O (configuration not stated)	15.4%	0.2%	9.7%	-8.6%	14.8%[57.1 µM]	-1.1%
CCN(CC)c1ccc(NC(=O)c2ccco2)cc1	-6.1%	35.1%	-7.5%	-3.9%	3.6%	-5.4%
CCNCc1cc(Cl)c(OCc2ccccc2)c(OCC)c1	-2.2%	9.6%	-9.0%	0.6%	9.6%	0.4%
CC(=O)c1c(N2CCN(c3ccccc3)CC2)nc(=S)n(-c2ccccc2)c1C	0.4%	28.8%	79.4µM*	12.1%[57.1 µM]	-3.8%[57.1 µM]	-1.3%
Cc1ccc(/C=C/C(=O)Oc2ccc(C#N)cc2)o1	·	·	13.8%	·	·	-6.6%
CC(=O)c1ccc(NCCC(=O)c2ccccc2)cc1	16.5%	1.5%	15.1%	-9.5%	50.1µM*	-6.7%
Cc1ccc(C)c(N2CCN(c3ccc(N4C(=O)COCC4=O)cc3[N+](=O)[O-])CC2)c1	-16.2%	16.5%	0.5%	2.7%	5.9%	3.6%
